From ChEMBL document CHEMBL1961873, “Compounds: GSK PKIS; Assays: Nanosyn kinase panel” (2012)

Molecular target: T1, Serine/threonine-protein kinase TBK1 (Homo sapiens) (UniProt Q9UHD2)
T1 sequence (whole entry): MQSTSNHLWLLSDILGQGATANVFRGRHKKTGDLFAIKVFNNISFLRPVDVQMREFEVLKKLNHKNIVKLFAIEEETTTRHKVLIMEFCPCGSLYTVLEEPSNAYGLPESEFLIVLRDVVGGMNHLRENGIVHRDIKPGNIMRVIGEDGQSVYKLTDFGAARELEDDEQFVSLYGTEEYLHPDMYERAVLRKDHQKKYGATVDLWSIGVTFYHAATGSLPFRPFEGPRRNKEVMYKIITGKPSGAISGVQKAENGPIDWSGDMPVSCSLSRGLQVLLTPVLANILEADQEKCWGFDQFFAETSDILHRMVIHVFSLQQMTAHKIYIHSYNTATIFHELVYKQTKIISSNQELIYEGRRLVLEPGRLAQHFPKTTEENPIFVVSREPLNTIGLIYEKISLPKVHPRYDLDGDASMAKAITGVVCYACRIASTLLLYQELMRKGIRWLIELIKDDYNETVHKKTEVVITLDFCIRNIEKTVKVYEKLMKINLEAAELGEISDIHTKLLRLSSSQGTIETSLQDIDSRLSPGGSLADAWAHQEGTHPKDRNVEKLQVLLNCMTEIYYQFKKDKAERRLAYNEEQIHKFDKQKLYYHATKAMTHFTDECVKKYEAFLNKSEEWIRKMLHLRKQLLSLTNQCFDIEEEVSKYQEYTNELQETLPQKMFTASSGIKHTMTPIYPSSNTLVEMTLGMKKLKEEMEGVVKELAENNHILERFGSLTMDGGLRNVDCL
Settings: at 0.1 µM
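Note: values are the mean TBK1 inhibition, taken from the GSK PKIS screening data.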

Compound	inhibition [%]
COc1cc(C=NNc2ncnc3c2cnn3Cc2ccccc2)ccc1O	0.04
CCn1c(-c2nonc2N)nc2c(C#CCN)ncc(OCCCN)c21	-0.18
CCn1c(-c2nonc2N)nc2c(C#CC(C)(C)O)nc(O[C@@H](CN)c3ccccc3)cc21	20.9
NS(=O)(=O)c1ccc(N/C=C2\C(=O)Nc3ccc4ncsc4c32)cc1	10.7
NC(=O)c1sc(-n2cnc3cc(C(F)(F)F)ccc32)cc1OCc1ccccc1Br	0.98
Cc1cc(-c2ccco2)cc(C)c1/C=C/c1cncc(-c2nn[nH]n2)c1	0.36
Nc1nonc1-c1nc2cnccc2n1C1CCCCC1	3.95
COc1cccc(-n2ncc3c(N/N=C/c4ccncc4)ncnc32)c1	3.12
COc1cc2c(cc1Nc1nc(Nc3ccsc3C(N)=O)c3cc[nH]c3n1)N(C(=O)CN(C)C)CCC2	9.46
CCn1c(-c2nonc2N)nc2c(C#CC(C)(C)O)ncc(OC[C@@H]3CCCN3)c21	5.1
CCn1c(-c2nonc2N)nc2c(C#CC(C)(C)O)ncc(OCC3CCNCC3)c21	5.26
COc1cccc(COc2cc(-n3cnc4ccccc43)sc2C(N)=O)c1	-1.18
Fc1ccc(-c2ncn(C3CCNCC3)c2-c2ccnc(Oc3ccccc3)n2)cc1	0.83
NS(=O)(=O)c1ccc(-c2ccc3c(NC(=O)C4CC4)n[nH]c3c2)cc1	5.3
